This is a sample that favours compounds with a hit; in the whole collection about 1.3% have one here.
TrxR1 inh: inhibitors of rat thioredoxin reductase 1; O89049; actives 1% (n = 390,000); recombinant rTrxR1, NADPH fluorescence consumption, selenite substrate; Potency, µM (top dose mostly 114 µM), for the others: at the top dose activity change, negative = inhibition, actives largely listed as inhibitors; also: nearly all actives have a fitted effect of over 65% in size
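Rat TrxR1 (90 nM in the dispensed reagent) was pre-reduced with 400 uM NADPH for 5 min at room temperature, then incubated with compound for 15 min. After 400 uM selenite was added, NADPH fluorescence (Ex 340/Em 450 nm) was followed for 8 min.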
TrxR1 substrate: substrates of rat thioredoxin reductase 1; O89049; purified TrxR1 substrate turnover, NADPH consumption readout; Potency, µM (highest dose often 114 µM), without a hit: at the highest dose activity change, negative = substrate turnover; actives 0.01% (n = 390,000); also: nearly all actives have a fitted effect of over 50% in size
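Rat TrxR1, dispensed at 90 nM, was prereduced with 400 uM NADPH (final) for 5 min at ~22 deg C, then incubated with compound 15 min before 400 uM selenite. A first-read NADPH fluorescence drop versus no-compound background flagged substrates.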
GALK inh: inhibitors of human galactokinase; Purified GALK, Kinase-Glo residual ATP luminescence; Potency, µM (doses to about 57.5 µM), inactives show top-dose activity change, negative = inhibition, usual class: inhibitors; actives 0.007% (n = 270,000); AID 1868
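Kinase-Glo Plus luminescence measured ATP left after a 1 h room-temperature reaction. The reaction used 5 nM GALK, 100 uM galactose and 35 uM ATP at pH 8.0 (20 mM HEPES, 5 mM MgCl2, 60 mM NaCl, 1 mM DTT, 0.01% BSA).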
Anesthetic bind: candidate novel general anesthetic via apoferritin binding; P02791; apoferritin/1-aminoanthracene competitive binding, fluorescence; Potency, µM (top dose mostly 77.5 µM), inactives show at the highest dose activity change, negative = displacement, hits mostly inhibitors; actives 0.074% (n = 350,000); AID 485281; also: nearly all actives have a fitted effect of over 20% in size
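Probe: 1-aminoanthracene (50% saturated, PBS). Protein: horse-spleen apoferritin, 10 uM. Incubation: 10 min, room temperature. Detection: 380 nm excitation, 535 nm emission. Analysis: normalized response, four-parameter Hill.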
PKM2 activator: PKM2 (human) enzyme activation. purified PKM2, Kinase-Glo ATP luminescence, activation; response scale: 0% is enzyme alone, no compound. P14618. Potency, µM (titrated, usually from 57.5 µM), for the others: at the highest dose activation, most hits filed as activators. actives 0.34% (n = 260,000). AID 1631; also: nearly all actives have a fitted effect of over 55% in size
Target sequence (P14618 whole entry, looked up): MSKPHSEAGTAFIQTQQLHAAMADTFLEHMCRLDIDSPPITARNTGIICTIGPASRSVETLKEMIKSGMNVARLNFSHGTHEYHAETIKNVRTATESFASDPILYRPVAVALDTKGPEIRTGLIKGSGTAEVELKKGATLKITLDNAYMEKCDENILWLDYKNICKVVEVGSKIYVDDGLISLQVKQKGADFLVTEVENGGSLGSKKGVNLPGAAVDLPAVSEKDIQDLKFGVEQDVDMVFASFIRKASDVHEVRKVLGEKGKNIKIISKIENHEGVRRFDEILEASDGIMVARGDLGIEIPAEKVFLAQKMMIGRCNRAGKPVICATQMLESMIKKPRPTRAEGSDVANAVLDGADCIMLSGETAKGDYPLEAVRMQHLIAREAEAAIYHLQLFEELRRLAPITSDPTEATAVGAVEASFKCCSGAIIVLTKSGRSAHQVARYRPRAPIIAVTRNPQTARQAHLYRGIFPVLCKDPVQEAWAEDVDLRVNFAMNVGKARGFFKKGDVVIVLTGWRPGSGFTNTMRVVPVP
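hPK-M2, >95% pure; 0.1 mM ADP / 0.5 mM PEP final; imidazole pH7.2 buffer w/ 7 mM MgCl2, 50 mM KCl; 1 h RT; Kinase-Glo lum. Intermediate enzyme activity for dual inhibitor/activator qHTS.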
IDH1 R132H inh: inhibitors of human mutant IDH1 R132H; IDH1-R132H enzyme, NADPH consumption, diaphorase/resazurin fluorescence; actives 0.093% (n = 390,000); AID 602179; O75874; Potency, µM (highest dose often 76.6 µM), inactives show at the highest dose activity change, negative = inhibition, hits mostly inhibitors; also: nearly all actives have a fitted effect of over 65% in size
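IDH1-R132H (0.5 ug/mL dispensed) in pH 7.5 Tris buffer was preincubated 30 min with compound, then given a substrate mix of 0.016 mM NADPH and 2 mM alpha-KG for 80 min at room temperature; remaining NADPH was read by diaphorase/resazurin fluorescence.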
Active calls of the source: *; ? = inconclusive; . = no result given; [ ] = dose if it differs, or a comment. Calls follow the shape of the dose curve; as a rule, active = well fitted curve in the direction sought with a large enough effect; inconclusive = small, poorly fitted or top-dose-only effect, or another doubt; inactive = no such curve, though single readings can be large; an effect the other way counts as inactive or inconclusive. % is scaled to controls: 0 for no effect and ±100 for the full control effect; potency is read from the fitted curve at half-maximal effect.

SMILES	TrxR1 inh	TrxR1 substrate	GALK inh	Anesthetic bind	PKM2 activator	IDH1 R132H inh
N=C(N)c1ccc(-c2ccc(-c3ccc(C(=N)N)cc3)o2)cc1	?	473%	.	.	.	.
O=C1NC(=O)C(=Cc2ccc(-c3ccc(S(=O)(=O)N4CCOCC4)cc3)o2)C(=O)N1	?	4%	.	-18%	9%	?
CN(C)c1ccc(/C=C2\C(=O)NC(=O)N(Cc3ccc(F)cc3)C2=O)cc1	?	-1%	.	-7%	0%	-9%
O=C1NC(=O)N(c2ccc3c(c2)OCO3)C(=O)/C1=C/c1ccsc1	35µM*	-12%	0%	-7%	9%	4%
CCc1ccc(N2C(=O)NC(=O)/C(=C/c3ccsc3)C2=O)cc1	.	.	5%	-5%	?	.
O=C(N/N=C/c1c(O)n(Cc2ccc(F)cc2)c(=O)[nH]c1=O)c1ccccc1	1%[57.1 µM]	2%[57.1 µM]	-3%	1%	0%	2%
Cc1c(C=C2C(=O)N(C)C(=S)N(C)C2=O)c2ccccc2n1CC(=O)NCC1CCCO1 (stereo unspecified)	13µM*	-10%	-9%	-16%	.	1%
O=C1NC(=O)C(=Cc2cc(Cl)ccc2OCc2ccc(C(=O)O)cc2)C(=O)N1	10µM*	3%	-1%	-10%	2%	-6%
O=C1NC(=O)N(Cc2ccccc2)C(=O)/C1=C/c1cnc(-c2ccccc2)nc1	6.3µM*	-2%[57.1 µM]	-5%	?	0%	0%
Cc1ccc(C)c(N2CCN(c3nc4ccc(Cl)cc4n4cnnc34)CC2)c1	11%	30%	.	-9%	.	.
COc1cc(/C=C2\C(=O)NC(=O)N(c3ccccc3)C2=O)c([N+](=O)[O-])cc1OC	7.1µM*	7%[57.1 µM]	4%	-15%	-6%	8%
O=c1oc(Cl)c(Cl)c2ccccc12	7.5µM*	4%[57.1 µM]	.	.	.	12%
CNc1ccc2oc(C[C@@H]3OC4(CC[C@@H]3C)O[C@H]([C@@H](C)C(=O)c3ccc[nH]3)[C@H](C)C[C@H]4C)nc2c1C(=O)O (stereo partly specified)	.	.	.	58%	.	.
CSc1ncc(/C=C2/C(=O)NC(=O)N(c3ccc(C(C)C)cc3)C2=O)cn1	10µM*	0%	3%	7%	0%	0%
CCOC(=O)c1cccc(NC(=O)NCc2ccc3c(c2)CCN3C(=O)c2ccccc2)c1	28%[57.1 µM]	8%[57.1 µM]	.	27%	.	22%
COc1cccc(CSc2nc(-c3ccccc3OC)nc3c2Cc2c(CO)cnc(C)c2O3)c1	6%	0%	.	?	.	-22%
CCC(C)N1C(=O)/C(=C\c2cc3c4c(c2)CCCN4CCC3)C(=O)NC1=S (stereo unspecified)	32µM*	-1%	.	-22%	0%	7%
O=C(O)CCC(=O)NCCC1=c2ccccc2=N/C1=C\c1c(O)n(Cc2ccc(F)cc2)c(=S)[nH]c1=O	35µM*	6%	-15%	-11%	49%	6%
O=C1NC(=O)N(c2ccc3c(c2)OCO3)C(=O)/C1=C/c1cccs1	45µM*	1%	-1%	-6%	11µM*	0%
CC(C)N(C(=O)CCl)c1ccccc1	20µM*	12%	.	-6%	.	19%
O=C1NC(=O)C(=Cc2coc3ccc(O)cc3c2=O)C(=O)N1	?	0%	.	-9%	32µM*	2%
CCC(=O)C1=C(c2cccc([N+](=O)[O-])c2)N(C(=O)CC)n2c(nnc2C2CCCCC2)S1	29%[57.1 µM]	11%[57.1 µM]	.	?	.	-16%
CCOCCCNC(=O)c1c[nH]c2ccc(S(=O)(=O)N(C)c3ccc(Cl)cc3F)cc2c1=O	13%[57.1 µM]	2%[57.1 µM]	.	?	.	0%
c1ccc(-c2cc3c(nc2-c2ccccc2)CCNC3)cc1	.	.	.	2%[15.3 µM]	.	.
O=C1NC(=O)N(Cc2ccc(F)cc2)C(=O)/C1=C/c1cccs1	18µM*	14%[57.1 µM]	4%	-7%	?	0%

Bioassay records as filed in PubChem.
